The values below come from the supplement of paper PMC6411743.

± gives the standard deviation of the averaged measurements. Of roughly 5,400 targets only a part is listed; those with the largest changes were picked by preference.

The target of this test is T1, UniProt Q13188|Q13188-2.
T1 sequence (whole entry): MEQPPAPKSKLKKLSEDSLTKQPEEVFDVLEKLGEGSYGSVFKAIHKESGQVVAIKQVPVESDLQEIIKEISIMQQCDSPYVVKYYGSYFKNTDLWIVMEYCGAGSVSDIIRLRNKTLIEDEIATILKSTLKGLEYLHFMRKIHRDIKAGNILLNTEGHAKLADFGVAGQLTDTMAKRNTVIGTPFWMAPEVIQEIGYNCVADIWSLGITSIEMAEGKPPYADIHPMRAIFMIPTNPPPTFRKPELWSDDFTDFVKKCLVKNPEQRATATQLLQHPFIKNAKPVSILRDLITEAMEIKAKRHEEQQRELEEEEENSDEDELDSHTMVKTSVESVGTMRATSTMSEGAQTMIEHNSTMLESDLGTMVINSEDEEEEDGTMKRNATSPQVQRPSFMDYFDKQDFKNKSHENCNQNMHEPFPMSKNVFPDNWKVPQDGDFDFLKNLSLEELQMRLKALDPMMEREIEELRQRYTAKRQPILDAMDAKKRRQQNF
Briefly: NP40-soluble protein abundance relative to vehicle (solubility fold change) (ratio); higher = more soluble protein in presence of GTP. How it is done:
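Solubility proteome profiling in Jurkat crude lysate. Lysate was treated with Mg-GTP (0.1-10 mM) for 10 min at room temperature and 3 min at 37 °C, then solubilised with 0.8% NP40 and benzonase, followed by ultracentrifugation. Proteins were quantified by TMT10 LC-MS/MS; the value is the NP40-soluble abundance relative to the NP40-processed vehicle, from 3 independent experiments.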

For `Nc1nc2c(ncn2[C@@H]2O[C@H](COP(=O)(O)OP(=O)(O)OP(=O)(O)O)[C@@H](O)[C@H]2O)c(=O)[nH]1` [guanosine triphosphate], the NP40-soluble protein abundance by setting is: (concentration: 0.1mM) 0.978 ± 0.064; (concentration: 0.5mM) 0.985 ± 0.036; (concentration: 1mM) 0.98 ± 0.057; (concentration: 2mM) 0.982 ± 0.048; (concentration: 4mM) 0.96 ± 0.049; (concentration: 6mM) 0.948 ± 0.052. Moreover, the NP40-soluble protein abundance by setting is: (concentration: 8mM) 0.972 ± 0.071; (concentration: 10mM) 0.973 ± 0.088.
